Screening data from PubChem.
ATXN viability = reduces viability in counter-screen for ATXN expression inhibitors. S2 cells (HEK-293 line with an ATXN2-luciferase reporter) viability, CellTiter-Fluor protease fluorescence, 24 h. Potency, µM (doses to about 56.7 µM), most hits filed as cytotoxic. actives 0.49% (n = 400,000). AID 651635; further: nearly all actives have a fitted effect of over 40% in size
HT1080NT lethal = kills 2HG-producing HT-1080-NT fibrosarcoma cells | HT-1080-NT fibrosarcoma viability, CellTiter-Glo ATP luminescence, 48 h | Potency, µM (titrated, usually from 46.1 µM), for inactives: at the top dose activity, negative = less viability, usual class: cytotoxic | actives 1.6% (n = 360,000) | AID 686970;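 further: NT is the 2HG producing partner of a matched IDH1 knockdown line; 0% = DMSO-treated cells and -100% = media-only wells without cells; nearly all actives have a fitted effect of over 55% in size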
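Fibrosarcoma NT cells, 750 per well in 5% FBS RPMI, were exposed to compound for 48 hours. Viability: CellTiter-Glo luminescence.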
ATXN2 expr inh = ATXN2 expression inhibition | HEK-293 ATXN2-luciferase reporter, luminescence, 24 h | Potency, µM (series often up to 57 µM), for the others: at the highest dose activity change, negative = inhibition, most hits filed as inhibitors | actives 0.72% (n = 360,000) | AID 1745845; further: on the % scale 0 is the no-effect control and ±100 the full control effect; nearly all actives have a fitted effect of over 55% in size
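qHTS (up to 57 uM final) was run with 24 h compound exposure of reporter cells at 37 °C. Each well was multiplexed: SteadyGlo luminescence measured ATXN2-luciferase expression after a fluorogenic Gly-Phe-AFC viability readout (25 uM final).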
HT1080 IDH1KD tx = toxicity to HT-1080 IDH1 knockdown cells (counter line); HT-1080 IDH1 knockdown viability, ATP luminescence, 48 h; Potency, µM (doses to about 46.1 µM), without a hit: at the top dose activity, negative = toxicity, most hits filed as cytotoxic; actives 2% (n = 360,000); AID 686971;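 further: 0% = DMSO wells and -100% = cell-free medium wells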
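In this qHTS, HT-1080 cells depleted of IDH1 are exposed for 48 h at 37 °C to compound titrations. Toxicity is scored from CellTiter-Glo luminescence, with DMSO as full viability and medium alone as none.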
KB-V1 cytotox = kills drug-selected multidrug resistant KB-V1 cells | AID 1347076 | actives 3.4% (n = 400,000) | Potency, µM (highest dose often 46.1 µM), hits mostly cytotoxic | KB-V1 MDR cells viability, CellTiter-Glo, 72 h; further: on the % scale 0 is the no-effect control and ±100 the full control effect; nearly all actives have a fitted effect of over 60% in size
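Following 72 h at 37 degrees C with compound, KB-V1 cell viability was read by CellTiter-Glo luminescence, medium being phenol-red-free DMEM plus 10% FBS; concentration-response parameters came from normalized, curve-fitted qHTS data.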
KB-3-1 cytotox = kills parental KB-3-1 adenocarcinoma cells. KB-3-1 viability, CellTiter-Glo ATP luminescence, 72 h. Potency, µM (series often up to 46.1 µM), actives largely listed as cytotoxic. actives 1.4% (n = 400,000). AID 1347075; further: on the % scale 0 is the no-effect control and ±100 the full control effect; nearly all actives have a fitted effect of over 60% in size
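Cytotoxicity measured as CellTiter-Glo luminescence after 72 h at 37 C. Compound titrations were pinned onto drug-naive KB-3-1 parental adenocarcinoma cells grown in DMEM with 10% FBS, and normalized data fitted to concentration-response curves.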
* hit, by the source's call; i = inactive; u = inconclusive; x = not tested or not shown; [ ] = dose if it differs, or a comment. Hits are enriched below; roughly 6.2% of the tested compounds scored in any of these assays. The call rests on the fitted dose curve; in most records, active means well fitted curve in the direction sought with a large enough effect; inconclusive means small, poorly fitted or top-dose-only effect, or another doubt; inactive means no such curve, though single readings can be large; an effect the other way counts as inactive or inconclusive. Potency means the concentration at half of the fitted maximal effect.

SMILES | ATXN viability | HT1080NT lethal | ATXN2 expr inh | HT1080 IDH1KD tx | KB-V1 cytotox | KB-3-1 cytotox
CCOC(=O)c1c(C)n(C)c2ccc(OCC(O)CN3CCC(C)CC3)cc12 (centres undefined) | i | -3% | -23% | -5% | i | i
Cc1nn(-c2ccccc2)c(C)c1/C=N/NC(=O)c1cc(-c2ccc(Cl)s2)[nH]n1 | i | 0.63µM* | -21% | 0.89µM* | 12µM* | 2.9µM*
CCCCn1c(N)c(N(CCOC)C(=O)c2cccc(S(=O)(=O)N(CC)c3ccccc3)c2)c(=O)[nH]c1=O | i | -3% | 7% | -2% | i | i
CC1(C)Oc2ccc3ccc(=O)oc3c2C[C@H]1O[C@@H]1O[C@H](CO)[C@@H](O)[C@H](O)[C@H]1O | i | 1% | 1% | 10% | i | i
Cc1c(C(=O)N2CCCCC2)sc2ncnc(NCCc3ccccn3)c12 | i | x | x | x | x | x
CCCOc1ccc(OCCOCCNCc2ccccc2)cc1 | i | -14% | -13% | -2% | 8.2µM* | i
CC(C)Nc1nc2nonc2nc1Nc1ccccc1 | i | -19% | -36% | u | u | 18µM*
CCOc1ccc(CC(=O)Nc2c(C(=O)c3ccc(F)cc3)oc3ccccc23)cc1OCC | i | x | 4% | x | i | i
CCc1cccc(CC)c1NC(=O)CCCSc1nc2ccccc2s1 | i | -3% | -7% | -22% | 12µM* | u
C=C(C(=O)c1ccccc1)C(C)CC(=O)c1ccccc1 (centres undefined) | x | -25% | u | 21µM* | i | i
O=C(NCCCN1CCN(c2cccc(Cl)c2)CC1)c1ccc2nc(Cc3ccccc3)oc2c1 | u | x | u | x | u | 15µM*
CCCCC(=O)NC(=S)Nc1cccc(Cl)c1N1CCCCC1 | i | 0% | 3% | -16% | 21µM* | i
Cc1nnc(N/N=C/c2cccc(C(F)(F)F)c2)n1N | i | u | 0% | u | i | i
COc1ccc(NC(=O)c2sc(=O)n(Cc3cccc(C(F)(F)F)c3)c2C)cc1OC | u | -2% | -40% | u | u | 8.2µM*
O=C1CC(c2ccccc2)Cc2nc(NCc3ccco3)ncc21 (centres undefined) | i | -2% | -5% | -12% | 16µM* | i
C(=C\c1ccc2ccccc2n1)/c1cccnc1 | x | x | x | x | i | u
COc1cc(C(C[N+](=O)[O-])c2c(N)n(C)c(=O)n(C)c2=O)ccc1O (centres undefined) | u | u | u | 21µM* | u | u
COC(=O)c1ccc(Oc2nc3c(c(=O)n(C)c(=O)n3C)n2C(C)C)cc1 | i | x | 10% | x | i | i
CCCCC(=O)Nc1cccc(-c2nc3ccccc3s2)c1 | u | x | -7% | x | i | i
CC(=O)Nc1ccc(S(=O)(=O)NCCc2ccc3c(c2)OCCO3)cc1 | i | 8% | x | 12% | i | i
Cc1ccc(CN2c3ccccc3-c3nc(SCC(=O)Nc4c(C)cc(C)cc4C)ncc3S2(=O)=O)cc1 | i | x | 10% | x | i | i
CN(C(=O)CSc1nnc(-c2ccc([N+](=O)[O-])cc2)o1)c1ccccc1 | i | x | 7% | x | i | i
Cc1ccc(NC(=O)CN(C)C(=O)COC(=O)COc2cc(C)cc(C)c2)cc1 | i | 14% | x | 10% | i | i
O=C(CCCOc1ccccc1)Nc1ccc(Cl)c(S(=O)(=O)N2CCOCC2)c1 | i | -11% | -24% | -13% | u | u
CC(=O)c1cnn(-c2ccccc2)c1C | i | 13% | -13%[11.3 µM] | -4% | i | i
SMILES | ATXN viability | HT1080NT lethal | ATXN2 expr inh | HT1080 IDH1KD tx | KB-V1 cytotox | KB-3-1 cytotox
O=C(CCNS(=O)(=O)c1ccccc1F)N1CCN(S(=O)(=O)c2cccc(F)c2)CC1 | i | -2% | 5% | -7% | i | i
CC(=O)Nc1ccc(C(=O)N/N=C/c2cc(Br)cc(Br)c2O)cc1 | i | u | 25µM* | u | i | i
COc1ccc2nc(NC(=O)Nc3cccc4ccccc34)sc2c1 | i | u | x | u | i | i
CCOC(=O)Nc1ccc2nc(-c3cscn3)[nH]c2c1 | i | u | x | 26µM* | 3.7µM* | 2.6µM*
O=C1NC(Cc2ccccc2)c2nc3cc(F)ccc3c(=O)n2-c2cc3ccccc3cc21 (centres undefined) | u | u | -22% | 16µM* | u | u
CCCCCCCCC[n+]1cccc2c3ccccc3ccc21 | i | 7.3µM* | 2.2µM* | 10µM* | u | u
Cc1ccc(-n2ncc3c(N4CCN(c5ccccc5)CC4)ncnc32)c(C)c1 | i | -2% | 0% | -5% | 2.3µM* | u
Cc1ccc2c(c1)N(C)/C(=C/c1cccc[n+]1C)S2 | i | 21µM* | u | 10µM* | i | 0.92µM*
O=C(Nc1nc(-c2ccc(Oc3ccccc3)cc2)cs1)C1=COCCO1 | i | 2% | -13% | u | 18µM* | u
CC(=O)OCC(=O)[C@@]12N=C(C)O[C@H]1C[C@H]1[C@@H]3CCC4=CC(=O)C=C[C@]4(C)[C@@H]3[C@@H](O)C[C@@]12C | x | x | -4% | x | x | x
O=C(Nc1cc(F)ccc1F)c1ccc2c(c1)nnn2C1CCCC1 | i | x | 10% | x | i | i
CC1(C)N=C(N)N=C(N)N1c1ccc(CCCCc2ccccc2)cc1 | u | u | x | 0.73µM* | i | u
COc1cccc(NC(=O)C2C3CCC4C(CCC32)C4(Cl)Cl)c1 (centres undefined) | i | 3% | 8% | -11% | 12µM* | i
Cc1cc(N2CCN(C)CC2)nc2ccc(NC(=O)Nc3ccc(Cl)cc3)cc12 | i | x | 13% | x | i | i
COc1cc(Cl)c(C)cc1NC(=O)c1cc(S(=O)(=O)N2CCCC2)ccc1F | i | x | 7% | x | i | i
COc1cccc(CN(Cc2ccco2)C(c2ccc(F)cc2)c2nnnn2C(C)(C)C)c1 (centres undefined) | i | -1% | u | -8% | u | u
